Measurements published in PubChem BioAssay (EPA / NIEHS).
Results filed as inconclusive are left out. The source holds several records for some structures; these can differ, active in one and inactive in another. The source made the active and inactive calls. Rule for the calls: active = hit-call score of the fitted dose curve at least 0.9, where 1 is the maximum; inconclusive = response in the unintended direction; inactive = score below 0.9.

Experiment: TOX21_p53_BLA_p2_viability: Viability Assessment in the Tox21 HCT-116 p53 Agonism Beta-lactamase Assay, Phase 2 (AID 2283591);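 note: compound exposure lasted 16 h at 37 °C; actives lower the ATP signal meaning cytotoxicity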
Excerpt: TOX21_p53_BLA_p2 is a cell-based, single-readout assay that uses HCT116, a human intestinal cell line, […] in a 1536-well plate.TOX21_p53_BLA_p2_viability is an assay readout measuring cellular ATP content and detected with CellTiter-Glo Luciferase-coupled ATP quantitation.TOX21_p53_BLA_p2_viability used a type of viability reporter where loss-of-signal activity can be used to understand changes in the cell viability. Furthermore, this assay endpoint can be referred to as a secondary readout, because this assay has produced multiple assay endpoints where this one serves a viability function. To generalize the intended target to other relatable targets, this assay endpoint is annotated to the cell cycle intended target family, where the subfamily is cytotoxicity.
Thawing Method: Place 14 mL of pre-warmed thaw medium into a 15 mL of conical tub. Remove the vial of cells to be thawed from liquid nitrogen and thaw rapidly by placing at 37C in a water bath with gentle agitation for 1-2 minutes. Decontaminate the vial by wiping with 70% ethanol before opening in a biological safety cabinet. Transfer the vial contents drop-wise into 14 mL of thaw medium in a sterile 15-mL conical tub. Centrifuge cells at 900 rpm for 4 minutes and resuspend in thaw medium. Transfer contents to the T75 tissue culture flask containing Thaw Medium and place flask in a humidified 37C/5% CO2 incubator. Switch to growth medium at first passage.Propagation Method: Aspirate medium, rinse once in DPBS, add 0.25% Trypsin/EDTA and swirl to coat the cell evenly. Add an equal volume of Growth Medium to inactivate Trypsin after 2-3 minutes incubation at 37C. Centrifuge cells at 900 rpm for 4 minutes and resuspend in growth medium. Cell should be passage or fed at least twice a week.Assay Protocol: Harvest cells from culture in growth medium and resuspend in assay medium. 2.2 Dispense 4000 cells/5 uL/well into 1536-well black/clear bottom plates using a Multidrop dispenser. After the cells were incubated at 37C for 5 hours, 23 nL of compounds dissolved in DMSO were transferred to the assay plate by a PinTool resulting in a 217-fold dilution. Incubate the plates for 16 hours at 37C, 5% CO2. Add 1 uL of 6X LiveBLAzer FRET B/G (CCF4-AM) Substrate Mixture to each well using a BioRAPTR dispenser and incubate the plates at room temperature for 2 hours. Measure fluorescence intensity at 460 and 530 nm emission and 405 nm excitation by an Envision detector. Data is expressed as the ratio of 460nm/530nm emissions. Add 4 uL of Cell-titer Glo to each well using BioRAPTR and incubate the plates at room temperature for […]. For cell viability readout that measures cytotoxicity, 4 ul/well of CellTiter-Glo reagent was added into the assay plates using a Flying Reagent Dispenser. After 30 min incubation at room temperature, the luminescence intensity in the plates was measured using a ViewLux plate reader.

Row | Compound | outcome | AC50
1 | O=C[C@@H](O)[C@H](O)[C@H](O)CO | inactive | –
2 | O=C(O)c1ccc([N+](=O)[O-])cc1 | inactive | –
3 | O=Cc1ccc(F)cc1 | inactive | –
4 | O=S(=O)(O)c1ccc(O)c2ncccc12 | inactive | –
5 | O=C1CCCCCCCCCCCCCCO1 | inactive | –
6 | CCCC(=O)c1cc(O)c(O)cc1O | inactive | –
7 | CCCCNC(=O)NS(=O)(=O)c1ccc(N)cc1 | inactive | –
8 | C=CC(=O)OCCn1c(=O)n(CCOC(=O)C=C)c(=O)n(CCOC(=O)C=C)c1=O | – | 46.1 µM (active)
9 | CCN(CC)c1ccc2c(-c3ccccc3C(=O)O)c3ccc(=[N+](CC)CC)cc-3oc2c1 | inactive | –
10 | CC(=O)Nc1ccccc1O | inactive | –
11 | CC(=O)O[C@]1(C(C)=O)CC[C@H]2[C@@H]3C[C@H](C)C4=CC(=O)CC[C@]4(C)[C@H]3CC[C@@]21C | inactive | –
12 | CC(=O)Nc1ccc(CC(=O)O)cc1 | inactive | –
13 | C=CC(C)(CCC=C(C)C)OC=O (stereo not given) | inactive | –
14 | c1ccc(CCCc2ccccn2)cc1 | inactive | –
15 | O=C(OCc1ccccc1)C(=O)OCc1ccccc1 | inactive | –
16 | O=Nc1ccc(Nc2ccccc2)cc1 | inactive | –
17 | O=c1cc(-c2ccccc2)oc2cc(O)cc(O)c12 | inactive | –
18 | CC(C)c1cccc(O)c1 | inactive | –
19 | CN(C)C(=N)N=C(N)N | inactive | –

Row | Compound | outcome | AC50
20 | CC(=O)OCc1ccc2c(c1)OCO2 | inactive | –
21 | OCCOCCOCCOCCO | inactive | –
22 | O=c1[nH]c(=O)n([C@H]2CCCO2)cc1F | inactive | –
23 | O=C1CCc2ccccc2O1 | inactive | –
24 | Cc1ccc(C(=O)c2cc(O)c(O)c([N+](=O)[O-])c2)cc1 | inactive | 53.8 µM (active)
25 | CCCCc1ccc(N)cc1 | inactive | –
26 | CC(C)=CCC[C@](C)(O)[C@@H]1CC=C(C)CC1 | inactive | –
27 | NCCNCCN | inactive | –
28 | O=C(O)CN(CCN(CC(=O)O)CC(=O)O)CCN(CC(=O)O)CC(=O)O | inactive | –
29 | CCCCCNCCCCC | inactive | –
30 | O=C1C(c2[nH]c3ccc(S(=O)(=O)O)cc3c2O)=Nc2ccc(S(=O)(=O)O)cc21 | inactive | –
31 | COCCOCCOCCOCCOCCO | inactive | –
32 | Cc1ccc(S)cc1 | inactive | –
33 | CCc1ccc(C=O)cc1 | inactive | –
34 | CCCCCCCCCCCCN | inactive | 51.6 µM (active)
35 | CC[Si](OC(C)=O)(OC(C)=O)OC(C)=O | inactive | –
36 | CCCCOCCOCCSC#N | inactive | –
37 | O=C(O)Cc1cccc2ccccc12 | inactive | –
38 | CCCc1c(OCCCOc2ccc(OCC(=O)O)cc2)ccc(C(C)=O)c1O | – | 57 µM (active)
